From PubChem BioAssay (EPA / NIEHS)
Inconclusive results are not listed. Activity calls are given as the source filed them. How the source made its calls: active means hit-call score of the fitted dose curve at least 0.9, where 1 is the maximum; inconclusive means response in the unintended direction; inactive means score below 0.9.

Biological target: PGR (gene 5241) (UniProt P06401)
Experiment: TOX21_PR_BLA_Followup_Agonist_ratio: Tox21 HEK293 Progesterone Receptor (PR) Agonism Beta-lactamase Follow-Up Assay, Ratio (AID 2283933)
How it was run: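 PR-UAS-bla HEK293T cells in medium with 2% charcoal-stripped FBS were dosed after 6 h plating and incubated 16 h at 37C. LiveBLAzer FRET substrate was added for 2 h at room temperature. Cleaved/uncleaved substrate ratio fitted against DMSO; CellTiter-Glo viability run in the same wells.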

Sequence of PGR (gene 5241) (P06401 whole entry, looked up): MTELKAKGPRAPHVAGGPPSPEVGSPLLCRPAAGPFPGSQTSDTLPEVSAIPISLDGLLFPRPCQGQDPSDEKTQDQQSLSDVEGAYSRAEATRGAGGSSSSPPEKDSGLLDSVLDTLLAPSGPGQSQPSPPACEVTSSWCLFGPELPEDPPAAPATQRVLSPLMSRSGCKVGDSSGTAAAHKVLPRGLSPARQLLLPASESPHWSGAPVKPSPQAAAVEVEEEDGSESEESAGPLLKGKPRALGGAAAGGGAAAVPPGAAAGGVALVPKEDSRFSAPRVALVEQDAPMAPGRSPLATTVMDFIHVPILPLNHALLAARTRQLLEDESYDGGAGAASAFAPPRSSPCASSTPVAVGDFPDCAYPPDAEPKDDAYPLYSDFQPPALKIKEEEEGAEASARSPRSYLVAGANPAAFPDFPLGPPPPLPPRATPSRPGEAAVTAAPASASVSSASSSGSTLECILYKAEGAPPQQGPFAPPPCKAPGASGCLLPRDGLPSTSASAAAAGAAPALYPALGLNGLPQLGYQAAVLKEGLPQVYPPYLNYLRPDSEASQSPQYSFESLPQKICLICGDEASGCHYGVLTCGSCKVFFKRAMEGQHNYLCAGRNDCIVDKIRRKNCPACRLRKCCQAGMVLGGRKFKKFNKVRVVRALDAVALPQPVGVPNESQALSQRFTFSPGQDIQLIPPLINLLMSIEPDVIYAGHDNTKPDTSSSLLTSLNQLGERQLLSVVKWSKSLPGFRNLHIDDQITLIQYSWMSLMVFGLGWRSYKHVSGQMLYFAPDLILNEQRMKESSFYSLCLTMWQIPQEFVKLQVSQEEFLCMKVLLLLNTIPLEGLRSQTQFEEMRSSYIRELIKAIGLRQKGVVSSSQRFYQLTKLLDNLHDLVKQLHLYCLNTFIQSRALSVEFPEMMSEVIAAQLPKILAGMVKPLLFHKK

SMILES	outcome	AC50
CC(=O)O[C@@H]1CC2C3CCc4cc(OC(=O)c5ccccc5)ccc4C3CCC2(C)[C@H]1OC(C)=O (stereo not given in full)	inactive	–
CC(=O)OCC(=O)[C@@]1(O)CC[C@H]2[C@@H]3CCC4=CC(=O)CC[C@]4(C)[C@H]3C(=O)C[C@@]21C	inactive	–
CC(=O)OCC(=O)[C@H]1CC[C@H]2[C@@H]3CCC4=CC(=O)CC[C@]4(C)[C@H]3CC[C@]12C	–	0.844 µM (active)
C[C@@H]1CC(=O)NN=C1c1ccc(NN=C(C#N)C#N)cc1	inactive	–
CCC(=O)Oc1ccc2c(c1)CC[C@@H]1[C@@H]2CC[C@@]2(C)[C@H]1C[C@@H](OC(=O)CC)[C@@H]2OC(=O)CC	inactive	–
COC(=O)C1=C(C)NC(C)=C(C(=O)OC(C)C)C1c1cccc2nonc12 (stereo not given)	inactive	–
CC1(C)OC(=O)Nc2ccc(Br)cc21	inactive	–
CCCC(=O)OCOC(=O)C1=C(C)NC(C)=C(C(=O)OC)C1c1cccc(Cl)c1Cl (stereo not given)	inactive	–
C[C@@H]1C[C@H]2[C@@H]3CCC4=CC(=O)C=C[C@]4(C)[C@@]3(F)[C@@H](O)C[C@]2(C)[C@@]1(O)C(=O)COC(=O)c1ccncc1	–	26.1 µM (active)
CC(=O)O[C@H]1CC[C@@]2(C)C(=CC[C@@H]3[C@@H]2CC[C@]2(C)C(C(C)=O)=CC[C@@H]32)C1	inactive	–
CCC(=O)O[C@]1(C(=O)COC)[C@@H](C)C[C@H]2[C@@H]3CCC4=CC(=O)C=C[C@]4(C)C3(F)[C@@H](O)C[C@@]21C (stereo not given in full)	–	0.468 µM (active)
CC(C)(C)C(O)/C=C/c1ccc2c(c1)OCO2 (stereo not given)	inactive	–
CCN(CC)CC(=O)OCC(=O)[C@@]1(O)CC[C@H]2[C@@H]3CCC4=CC(=O)CC[C@]4(C)[C@H]3[C@@H](O)C[C@@]21C	inactive	–
COC(=O)[C@@H]1CC2=CC(=O)CC[C@]2(C)[C@@]23O[C@@H]2C[C@@]2(C)[C@@H](CC[C@@]24CCC(=O)O4)[C@H]13	inactive	–
C[C@]12CCC(=O)C=C1CC[C@@H]1[C@@H]2[C@@H](O)C[C@@]2(C)[C@H]1CC[C@]2(O)C(=O)CO	inactive	–
C/C=C(/C(=C/C)c1ccc(OC(C)=O)cc1)c1ccc(OC(C)=O)cc1	inactive	–

Biological target: PGR (gene 5241) (UniProt P06401)
Experiment: TOX21_PR_BLA_Followup_Antagonist_ratio: Tox21 HEK293 Progesterone Receptor (PR) Antagonism Beta-lactamase Follow-Up Assay, Ratio (AID 2283934)
How it was run: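 PR-UAS-bla HEK293T cells, 3,000/well in 2% charcoal-stripped FBS, given compound plus 1nM R5020 agonist for 16 hr at 37C. Beta-lactamase FRET substrate 2 hours, ratio cleaved/uncleaved fluorescence; viability by CellTiter-Glo in same wells.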

SMILES	AC50	outcome
CC(=O)O[C@@H]1CC2C3CCc4cc(OC(=O)c5ccccc5)ccc4C3CCC2(C)[C@H]1OC(C)=O (stereo not given in full)	5.65 µM (active)	–
CC(=O)OCC(=O)[C@@]1(O)CC[C@H]2[C@@H]3CCC4=CC(=O)CC[C@]4(C)[C@H]3C(=O)C[C@@]21C	–	inactive
C[C@@H]1C[C@H]2[C@@H]3C[C@H](F)C4=CC(=O)C=C[C@]4(C)[C@@]3(F)[C@@H](O)C[C@]2(C)[C@@]1(O)C(=O)CO	–	inactive
CC(=O)OCC(=O)[C@H]1CC[C@H]2[C@@H]3CCC4=CC(=O)CC[C@]4(C)[C@H]3CC[C@]12C	–	inactive
C[C@]12CCC(=O)C=C1CC[C@H]1[C@@H]3CC[C@](O)(C(=O)CO)[C@@]3(C)C[C@H](O)[C@@]12F	–	inactive
C[C@@H]1CC(=O)NN=C1c1ccc(NN=C(C#N)C#N)cc1	17.3 µM (active)	–
CCC(=O)Oc1ccc2c(c1)CC[C@@H]1[C@@H]2CC[C@@]2(C)[C@H]1C[C@@H](OC(=O)CC)[C@@H]2OC(=O)CC	2.81 µM (active)	–
COC(=O)C1=C(C)NC(C)=C(C(=O)OC(C)C)C1c1cccc2nonc12 (stereo not given)	19.4 µM (active)	–
CC1(C)OC(=O)Nc2ccc(Br)cc21	–	inactive
CCCC(=O)OCOC(=O)C1=C(C)NC(C)=C(C(=O)OC)C1c1cccc(Cl)c1Cl (stereo not given)	–	inactive
C[C@@H]1C[C@H]2[C@@H]3CCC4=CC(=O)C=C[C@]4(C)[C@@]3(F)[C@@H](O)C[C@]2(C)[C@@]1(O)C(=O)COC(=O)c1ccncc1	–	inactive
C/C=C1/C(=O)C[C@H]2[C@@H]3CCC4=CC(=O)CC[C@]4(C)[C@H]3CC[C@]12C	–	inactive
CC(=O)O[C@H]1CC[C@@]2(C)C(=CC[C@@H]3[C@@H]2CC[C@]2(C)C(C(C)=O)=CC[C@@H]32)C1	10 µM (active)	–
CCC(=O)O[C@]1(C(=O)COC)[C@@H](C)C[C@H]2[C@@H]3CCC4=CC(=O)C=C[C@]4(C)C3(F)[C@@H](O)C[C@@]21C (stereo not given in full)	–	inactive
CC(C)(C)C(O)/C=C/c1ccc2c(c1)OCO2 (stereo not given)	–	inactive
CC(=O)OCC(=O)[C@@]1(O)[C@H](C)C[C@H]2[C@@H]3CCC4=CC(=O)C=C[C@]4(C)[C@@]3(F)[C@@H](O)C[C@@]21C	–	inactive
CCN(CC)CC(=O)OCC(=O)[C@@]1(O)CC[C@H]2[C@@H]3CCC4=CC(=O)CC[C@]4(C)[C@H]3[C@@H](O)C[C@@]21C	–	inactive
C[C@]12CCC(=O)C=C1CC[C@@H]1[C@@H]2[C@@H](O)C[C@@]2(C)[C@H]1CC[C@]2(O)C(=O)CO	–	inactive
C/C=C(/C(=C/C)c1ccc(OC(C)=O)cc1)c1ccc(OC(C)=O)cc1	9.64 µM (active)	–
